89 compounds from PubChem BioAssay AID1671202 (University of Kansas High Throughput Screening Laboratory, 2021) can be followed below.

Several values for one entry are separate records, joined by “and”; a condition that tells them apart may be missing. Identical values can stand only once. Screen size: about 190,000 compounds; about 6,900 (3.6%) were called active. No stated cut-off is given here; in the data, active means inhibition above about 50%; inactive means the rest. Shown is part of a subset that was picked to be rich in actives. A structure can be active in one record and inactive in another.

The target of the experiment is Huntingtin (Homo sapiens) (UniProt P42858). Kind of experiment: mutant huntingtin-calmodulin interaction inhibitors – biochemical, AlphaScreen, primary screen (AID 1671202).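 Further: 0% = both proteins with DMSO and 100% = one protein alone.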 The note with it: AlphaScreen His-mHTT/GST-CaM binding, luminescence; at 15 µM, stronger effect = higher value. A general note: Bead proximity is the source of the signal in Alpha formats.
Huntingtin (Homo sapiens), sequence (P42858 whole entry, looked up, stated change not applied): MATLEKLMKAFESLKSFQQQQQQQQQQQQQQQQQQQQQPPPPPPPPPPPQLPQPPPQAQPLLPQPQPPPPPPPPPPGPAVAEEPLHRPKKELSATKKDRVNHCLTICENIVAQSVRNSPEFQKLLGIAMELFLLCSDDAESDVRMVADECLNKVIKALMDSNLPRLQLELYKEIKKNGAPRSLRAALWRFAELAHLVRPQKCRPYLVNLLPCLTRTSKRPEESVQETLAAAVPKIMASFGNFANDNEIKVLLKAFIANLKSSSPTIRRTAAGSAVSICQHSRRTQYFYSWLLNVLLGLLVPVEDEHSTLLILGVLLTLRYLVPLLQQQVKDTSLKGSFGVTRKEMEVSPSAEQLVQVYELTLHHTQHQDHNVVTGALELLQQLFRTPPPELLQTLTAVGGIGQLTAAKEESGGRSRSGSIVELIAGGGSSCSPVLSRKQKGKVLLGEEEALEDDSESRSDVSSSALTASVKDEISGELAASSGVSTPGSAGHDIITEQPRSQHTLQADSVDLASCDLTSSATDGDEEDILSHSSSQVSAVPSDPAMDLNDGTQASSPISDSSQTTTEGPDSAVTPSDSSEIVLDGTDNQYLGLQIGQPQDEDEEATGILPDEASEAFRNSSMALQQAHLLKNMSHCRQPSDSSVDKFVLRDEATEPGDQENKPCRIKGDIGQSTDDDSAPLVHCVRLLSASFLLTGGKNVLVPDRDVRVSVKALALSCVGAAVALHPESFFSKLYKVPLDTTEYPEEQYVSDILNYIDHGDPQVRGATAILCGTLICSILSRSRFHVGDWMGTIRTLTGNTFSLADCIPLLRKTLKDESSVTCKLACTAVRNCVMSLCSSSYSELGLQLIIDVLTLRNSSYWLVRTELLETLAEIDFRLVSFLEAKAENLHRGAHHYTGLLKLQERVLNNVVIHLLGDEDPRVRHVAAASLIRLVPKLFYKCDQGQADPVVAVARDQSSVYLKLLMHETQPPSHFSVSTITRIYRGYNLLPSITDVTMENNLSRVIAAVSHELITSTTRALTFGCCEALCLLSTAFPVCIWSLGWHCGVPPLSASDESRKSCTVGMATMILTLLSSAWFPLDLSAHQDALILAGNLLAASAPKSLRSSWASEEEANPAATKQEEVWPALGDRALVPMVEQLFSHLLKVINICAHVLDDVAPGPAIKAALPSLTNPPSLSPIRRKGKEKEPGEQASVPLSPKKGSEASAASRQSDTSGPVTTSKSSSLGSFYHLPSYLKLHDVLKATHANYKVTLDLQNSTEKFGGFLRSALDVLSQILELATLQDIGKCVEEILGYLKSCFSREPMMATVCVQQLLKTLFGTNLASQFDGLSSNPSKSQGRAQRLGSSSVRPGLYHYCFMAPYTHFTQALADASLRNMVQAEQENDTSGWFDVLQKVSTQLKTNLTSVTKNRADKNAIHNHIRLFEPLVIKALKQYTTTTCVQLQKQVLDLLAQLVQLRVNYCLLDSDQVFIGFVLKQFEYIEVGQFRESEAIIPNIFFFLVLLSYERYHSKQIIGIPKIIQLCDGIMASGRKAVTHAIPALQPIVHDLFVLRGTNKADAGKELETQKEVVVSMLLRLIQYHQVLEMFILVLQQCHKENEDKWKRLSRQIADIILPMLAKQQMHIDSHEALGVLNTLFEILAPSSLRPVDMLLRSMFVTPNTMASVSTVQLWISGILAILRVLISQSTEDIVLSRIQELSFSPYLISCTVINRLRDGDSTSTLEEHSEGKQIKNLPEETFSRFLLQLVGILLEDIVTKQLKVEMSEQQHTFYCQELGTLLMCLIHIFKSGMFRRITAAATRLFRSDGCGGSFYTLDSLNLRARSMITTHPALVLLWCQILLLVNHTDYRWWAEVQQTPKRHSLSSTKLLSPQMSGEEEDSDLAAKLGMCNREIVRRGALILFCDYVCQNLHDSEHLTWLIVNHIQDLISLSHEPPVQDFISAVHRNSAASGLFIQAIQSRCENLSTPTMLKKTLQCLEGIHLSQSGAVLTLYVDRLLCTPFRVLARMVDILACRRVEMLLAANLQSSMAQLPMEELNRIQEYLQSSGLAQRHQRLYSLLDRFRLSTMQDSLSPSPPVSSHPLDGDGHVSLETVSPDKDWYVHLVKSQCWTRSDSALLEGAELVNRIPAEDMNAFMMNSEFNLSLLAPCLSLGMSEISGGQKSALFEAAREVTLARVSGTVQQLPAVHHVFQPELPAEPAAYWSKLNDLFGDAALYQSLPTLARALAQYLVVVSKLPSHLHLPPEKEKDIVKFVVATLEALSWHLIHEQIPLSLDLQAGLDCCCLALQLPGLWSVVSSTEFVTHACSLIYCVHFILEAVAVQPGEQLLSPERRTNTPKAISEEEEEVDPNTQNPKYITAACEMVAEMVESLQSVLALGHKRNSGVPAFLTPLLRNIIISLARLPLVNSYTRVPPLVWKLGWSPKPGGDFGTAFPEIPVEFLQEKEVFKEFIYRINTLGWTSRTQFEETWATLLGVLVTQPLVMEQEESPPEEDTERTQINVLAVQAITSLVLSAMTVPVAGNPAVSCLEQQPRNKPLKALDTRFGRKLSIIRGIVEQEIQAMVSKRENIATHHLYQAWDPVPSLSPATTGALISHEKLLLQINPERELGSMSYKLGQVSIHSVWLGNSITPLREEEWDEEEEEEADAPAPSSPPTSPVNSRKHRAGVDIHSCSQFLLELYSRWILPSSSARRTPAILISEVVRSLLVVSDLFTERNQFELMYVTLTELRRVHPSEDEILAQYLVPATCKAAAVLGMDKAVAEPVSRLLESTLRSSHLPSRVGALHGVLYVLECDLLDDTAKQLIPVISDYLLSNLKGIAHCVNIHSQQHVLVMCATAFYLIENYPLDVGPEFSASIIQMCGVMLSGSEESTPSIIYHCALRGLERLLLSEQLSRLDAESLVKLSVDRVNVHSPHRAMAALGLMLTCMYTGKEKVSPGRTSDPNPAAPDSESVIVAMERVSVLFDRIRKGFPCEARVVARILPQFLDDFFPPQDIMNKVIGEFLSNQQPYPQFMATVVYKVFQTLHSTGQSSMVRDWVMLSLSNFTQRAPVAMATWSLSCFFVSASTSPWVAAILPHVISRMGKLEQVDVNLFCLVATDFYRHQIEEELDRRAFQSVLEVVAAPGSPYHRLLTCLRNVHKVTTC
As a reminder, the inhibition is the change of the read-out against control, counted positive when it falls. On to `CCOC(=O)C1CCCN(C(=O)c2nn(-c3ccc(F)cc3)c(=O)cc2OC)C1` (centres undefined), for which the inhibition was -5.9% (inactive).
For the compound `COCCCNC(=O)c1ccc2c(c1)ncn2-c1ccc(F)c(F)c1`, the inhibition is 9% (inactive).
In the case of `CCCC(=O)N1CCc2c(c(C(=O)NCc3cccc(C)c3)nn2C)C1` it was 35.7% (inactive).
On to `Cc1ccc(S(=O)(=O)NCC2CCN(C(=O)Oc3ccccc3)CC2)s1`, for which the inhibition is -6.7% (inactive).
Turning to `CC(=O)c1ccc(NC(=O)CSc2ncc(-c3ccc(C)c(C)c3)o2)cc1`, the inhibition was 2.5% (inactive).
Consider `NS(=O)(=O)c1ccc(NC(=O)CSc2nc3sc4c(c3c(=O)[nH]2)CCC4)cc1`, for which the inhibition is 5% (inactive).
With `COc1ccc(C2=NN3C(C2)c2cc(OC)ccc2OC3(C)C)cc1` (centres undefined) the figure was 64% (active); with `COc1ccc(-c2c(C)c3ccc(OCCN4CCCCC4)cc3oc2=O)cc1OC`, -2.1% (inactive); with `COc1cccc(C=C2Oc3cc(OCC(=O)NN)ccc3C2=O)c1OC`, 4.1% (inactive).
Consider `Cc1c(C)n(Cc2ccccc2)c2ccc(C(=O)N3CCN(C(=O)c4ccccc4)CC3)cc12`, for which the inhibition is 99% (active).
In the case of `CN(C)C(=O)CSc1nnc(N)s1` it was -4.07% (inactive); in that of `COc1ccc(CC(=O)Nc2ccccc2F)cc1`, 0.5% (inactive).
Regarding `O=C(c1ccc2c(c1)OCO2)N1CCC(n2nc(-c3ccsc3)ccc2=O)CC1`, the inhibition was 98% (active).
For the compound `Cc1cccc(-n2nc3c(c2NC(=O)C2CC2)CSC3)c1C`, the inhibition was 8% (inactive).
With `O=C(Cc1ccccc1)NC(c1ccc(Cl)cc1)c1ccc2cccnc2c1O` (centres undefined) the figure was 99% (active); with `CN1CCc2cc(C(CNC(=O)C(=O)NCc3ccccc3Cl)N(C)C)ccc21` (centres undefined), 53.3% (active).
With `O=C(CSc1nnc(-c2ccco2)n1-c1ccccc1)Nc1ccc(F)cc1` the figure was 11.2% (inactive); with `CC(C)N1COc2ccc3c(=O)c(-c4ccccc4)coc3c2C1`, -2.5% (inactive).
For the compound `COc1ccc(C2=NN(C(C)=O)C(c3cc4cc(C)ccc4nc3Cl)C2)cc1OC` (centres undefined), the inhibition is -3% (inactive).
Turning to `O=C(CSc1nccc(N2CCCCC2)n1)Nc1cc(C(F)(F)F)ccc1Cl`, the inhibition is -12.5% (inactive).
With `CC(=O)C1=C(O)C(=O)N(c2nccs2)C1c1ccc([N+](=O)[O-])cc1` (centres undefined), the inhibition is 10.1% (inactive).
With `O=C(Nc1ccc(F)cc1F)N1CCc2nc[nH]c2C1` the figure was -5.8% (inactive).
In the case of `CC(C)Cn1c(C2CCN(C(=O)c3n[nH]c4c3CCCC4)C2)nc2ccncc21` (centres undefined) it was 5.16% (inactive); in that of `CCOc1ccccc1NC(=O)Nc1ccc2c(c1)CN(C(=O)c1ccco1)CC2`, 28.9% (inactive); in that of `Oc1c(C(Nc2ccccn2)c2ccc(OC(F)F)cc2)ccc2cccnc12` (centres undefined), 97% (active).
With `Clc1ccc(C2C=C(c3cccc(Br)c3)Nc3nnnn32)c(Cl)c1` (centres undefined) the figure was -5% (inactive); with `CCn1cc2c3c(cccc31)CN(C(=O)c1ccc(OC)cc1)CC2`, 44.1% (inactive).
`COc1cc([N+](=O)[O-])ccc1N=Cc1c(C)[nH]n(-c2ccc(C)c(C)c2)c1=O`: the inhibition was 11% (inactive).
With `COC(=O)c1cccc(NC(=O)N2CCc3c(nc4cc(-c5ccccc5)[nH]n4c3=O)C2)c1`, the inhibition was 7.79% (inactive).
In the case of `COc1cccc(-c2nc(C3CCN(S(=O)(=O)c4cccc(Cl)c4C)CC3)no2)c1` it was -1.63% (inactive); in that of `Cn1nccc1C(=O)N1CCC(c2nncn2-c2ccccc2)CC1`, -1.38% (inactive).
With `O=C1NC(c2ccncc2)Nc2sc3c(c21)CCCC3` (centres undefined), the inhibition is 16% (inactive).
With `COc1cccc(CCC(=O)N2CCCN(c3ncccc3-c3nc(C4CC4)no3)CC2)c1` the figure was -31.2% (inactive); with `COCCNC(=O)N1CCCC2(C1)Nc1ccccc1NC2=NCc1ccccc1` (centres undefined), 97.7% (active); with `COc1cc(C(=O)N2CCC(CC(=O)NCc3ccccn3)CC2)cc(OC)c1OC`, 19.9% (inactive).
As to `CC(=O)c1cccc(NC(=O)/C(=C\c2ccc3c(c2)OCO3)NC(=O)c2ccccc2Cl)c1`, the inhibition was 7% (inactive).
As for `O=S1(=O)c2cccc3cccc(c23)N1Cc1cccc(F)c1`, the inhibition was -24.4% (inactive).
With `Cc1cc(O)c2c(=O)c(-c3csc(C)n3)c(C(F)(F)F)oc2c1` the figure was 1% (inactive); with `COC(=O)Nc1nc(CC(=O)NCc2nc3ccccc3[nH]2)cs1`, -0.6% (inactive).
With `O=c1[nH]c(-c2ccccc2)cn1-c1cccc(C(F)(F)F)c1`, the inhibition was 12% (inactive).
For `Cc1ccc(CN2CCCn3nc(C(=O)NCc4ccccc4Cl)cc3C2=O)cc1`, the inhibition was -2.01% (inactive).
With `CN(C)c1ccc(CN2CCc3nc(N4CCN(c5ccccc5F)CC4)ncc3C2)cc1` the figure was 39.9% (inactive); with `COc1ccc(OC)c(NC(=O)N2CCc3cn(CC(C)C)c4cccc(c34)C2)c1`, 69.3% (active).
In the case of `CC(C)CC(=O)N1CCc2ccccc2C1` it was -9.1% (inactive).
In the case of `CC(C)C(=O)N(C)CC(=O)N1N=C(c2ccc(F)cc2)CC1c1ccc(F)cc1` (centres undefined) it was 29.5% (inactive); in that of `CC(=O)N1CCc2[nH]c3ccc(C(=O)NCCc4ccccn4)cc3c2C1`, 58.7% (active).
Turning to `COc1ccc(C(=O)N2CCCCC2CCN2CCCC2)cn1` (centres undefined), the inhibition was 6.78% (inactive).
In the case of `CCC(CC)NC(=O)C1CCc2nc(N3CCN(C(C)=O)CC3)sc2C1` (centres undefined) it was 11.6% (inactive).
In the case of `COc1ccc(N2CC(c3nnc(NC(=O)Cc4ccc(C)cc4)o3)CC2=O)cc1` (centres undefined) it was 2.93% (inactive).
With `CS(=O)(=O)N1CCc2cc(NC(=O)Nc3ccccc3)ccc21` the figure was 12.4% (inactive); with `COc1ccc(O)c(C(=O)CC(=O)c2cccc(F)c2)c1`, 58.1% (active).
As for `CCC(NC(C)=O)c1cccc(Br)c1` (centres undefined), the inhibition is -3.8% (inactive).
As for `N#Cc1ccc(C2=COC3(CCCN(C(=O)c4ccccc4)C3)C2)cc1` (centres undefined), the inhibition was 2.5% (inactive).
With `CC1(C)CC(=O)C2=C(C1)c1c(ccc3ncccc13)NC2c1ccc([N+](=O)[O-])cc1` (centres undefined), the inhibition was 54% (active).
Turning to `Cc1ccc(F)cc1NC(=O)Cc1nn(C)c(=O)c2ccccc12`, the inhibition was 3% (inactive).
Take `COc1cc(/C=C(\C#N)c2nc3ccc(C)cc3[nH]2)c(Br)cc1O`: the inhibition was 47.5% (inactive) and 79% (active).
With `CCCNC(=O)C1CCN(Cc2c(C)n(CC)c3ccccc23)CC1` the figure was 7.5% (inactive); with `CCCN1CCn2cc(C(=O)N3CCN(c4ccccc4)CC3)nc2C1`, 63% (active); with `CCC(C)NC(=O)c1ccc2c(c1)nc1n2CCCC1` (centres undefined), -4.18% (inactive).
Turning to `O=C(C1CCN(S(=O)(=O)c2ccc3[nH]c4c(c3c2)CCCCC4)CC1)N1CCCC1`, the inhibition is 56.3% (active).
For `Cc1ccc(CN2CCc3nc(N4CCCC4)ncc3C2)cc1`, the inhibition was 12.2% (inactive).
With `COc1ccc(C(=O)NC(C)c2ccccc2)cc1OC` (centres undefined) the figure was -4.5% (inactive).
With `O=C(c1ccc(Cl)cc1)N(Cc1cc(-c2ccccc2)on1)C1CC1` the figure was -12.1% (inactive); with `O=C(Nc1c2c(nn1-c1ccc(Cl)cc1)CSC2)c1cccc(Br)c1`, 50% (active); with `CC(=O)c1ccc(OCC(O)CNC2CCCC2)cc1` (centres undefined), -0.4% (inactive).
In the case of `Cc1ccsc1C1C(C#N)=C(N)N(c2ccc(Br)cc2)C2=C1C(=O)CCC2` (centres undefined), the inhibition is 22% (inactive).
With `Cc1nc(N)sc1-c1csc(Nc2cccc([N+](=O)[O-])c2)n1` the figure was 91.9% (active); with `CCCN(CCC)CCCNC(=O)CSc1nc2nc(C)c(Cc3ccccc3)c(C)n2n1`, 7% (inactive).
In the case of `COc1cc(NC(=O)c2noc3c2CCCC3)cc(OC)c1OC` it was 1.68% (inactive).
Regarding `CCCc1cc(C2CCCN2Cc2cn[nH]c2-c2cccc(OC)c2)no1` (centres undefined), the inhibition was -7.21% (inactive).
In the case of `CCN(c1ccc(F)cc1)S(=O)(=O)c1ccc2[nH]cc(C(=O)NCCN(C)C)c(=O)c2c1`, the inhibition is 3% (inactive).
In the case of `CN(C(=O)Cc1c[nH]c2ccccc12)C1(C(=O)NC2CCCCC2)CCCCC1` it was 6% (inactive).
For `Cc1ccccc1N1CCN(C(=O)Cc2cn(C)c3ncccc23)CC1`, the inhibition is 10.1% (inactive).
Take `COc1ccc(NC(=O)c2ccc(OC)cc2)cc1`: the inhibition was -2% (inactive).
In the case of `O=C(N1CCOCC1)[n+]1ccc(/C=C/c2ccc(Cl)cc2)cc1` it was 8% (inactive); in that of `CCN1CCN(C(=O)c2c(C(C)C)nn(-c3cccc(Cl)c3)c2C(C)C)CC1`, 32.9% (inactive).
In the case of `CCN(CC(O)COC12CC3CC(CC(C3)C1)C2)C1CCCCC1` (centres undefined) it was -6.1% (inactive); in that of `Nc1ncnc(NCc2cccc(Cl)c2)c1[N+](=O)[O-]`, 3% (inactive).
With `CCOc1ccc(CN2C(=O)CCC2(C)C(=O)NC2CCCC2)cc1OC` (centres undefined) the figure was 16% (inactive); with `COc1ccc(-c2ccc3nc(N4CCC(C(N)=O)CC4)sc3n2)cc1`, 27% (inactive); with `O=C(Nc1ccc(S(=O)(=O)Nc2ccccn2)cc1)C1OC2OC3(CCCCC3)OC2C2OC3(CCCCC3)OC12` (centres undefined), 22.5% (inactive).
`CCCCCCN1CCS(=O)(=O)N(Cc2ccc(C(F)(F)F)cc2)C(C(=O)OC)C1` (centres undefined): the inhibition was -0.1% (inactive).
For `CCC(C)NC(=O)c1cc2nc(-c3ccc(Cl)cc3)cc(C(F)(F)F)n2n1` (centres undefined), the inhibition was -6% (inactive).
`COc1ccc(NC(=O)C2=C(C)Nc3ncnn3C2c2cc(OC)c(OC)cc2OC)cc1` (centres undefined): the inhibition is 0% (inactive).
With `O=C(Nc1nncs1)c1ccc2nc(-c3ccco3)c(-c3ccco3)nc2c1` the figure was 99.4% (active); with `C=CCn1c(-c2ccccc2)csc1=Nc1ccc(O)cc1`, 69% (active); with `COc1ccc(C2CC(c3ccccc3F)=NN2C(=O)CN2CCOCC2)cc1` (centres undefined), 50.5% (active).
With `COc1ccc(-c2nnc(N3CCC(C(=O)NCc4cccc(OC)c4)CC3)o2)cc1` the figure was 21% (inactive); with `CN(Cc1ccccc1)C(=O)c1ccc(N2CC3CC(C2)c2cccc(=O)n2C3)c([N+](=O)[O-])c1` (centres undefined), 9% (inactive).
